Pol eta inh-1: qHTS for Inhibitors of Polymerase Eta; 1.2% of 390,000 active; recombinant Pol eta, fluorescent DNA replication assay; Potency, µM (top dose mostly 114 µM), without a hit: at the highest dose activity change, negative = inhibition, hits mostly inhibitors; DNA polymerase eta (Homo sapiens), Q9Y253; AID 588591, 2011; note: % is set by controls: 0 for no effect and ±100 for the full control effect
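Fluorescent replication assay: 50 nM final substrate added after a 15 min room-temperature compound preincubation with 10 nM enzyme. Signal taken at 0 min and again at 10 min.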
FEN1 inhibitor: qHTS Assay for the Inhibitors of Human Flap endonuclease 1 (FEN1); P39748; Recombinant FEN1 flap cleavage, fluorescence, 15 min; Potency, µM (top dose mostly 114 µM), for the others: at the top dose activity change, negative = inhibition, hits mostly inhibitors; 0.35% of 390,000 active; AID 588795, 2011; note: % is set by controls: 0 for no effect and ±100 for the full control effect; nearly all actives have a fitted effect of over 65% in size
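Reaction started by adding substrate (50 nM final) to 10 nM enzyme after 15 min room-temperature compound preincubation. Reads at 0 and 15 min, with data normalized and fitted to a four-parameter Hill equation.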
POLI inh: qHTS for Inhibitors of Polymerase Iota | DNA polymerase iota (Homo sapiens), Q9UNA4 | Pol iota fluorescent replication assay, 10 min | Potency, µM (titrated, usually from 115 µM), inactives show top-dose activity, negative = inhibition, actives largely listed as inhibitors | 1% of 390,000 active | AID 588590, 2011
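Pol iota at 10 nM preincubated 15 min with compounds at room temperature; reaction started with fluorescent substrate, 50 nM final. Fluorescence read kinetically at 0 and 10 min; buffer-only wells as negative control.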
WRN inhibitor: qHTS for Inhibitors of WRN Helicase | 0.46% of 360,000 active | WRN helicase unwinding, fluorescent forked duplex, kinetic | Potency, µM (top dose mostly 114 µM), for the others: at the highest dose activity change, negative = inhibition, hits mostly inhibitors | Bifunctional 3'-5' exonuclease/ATP-dependent helicase WRN (Homo sapiens), Q14191; note: % is set by controls: 0 for no effect and ±100 for the full control effect; nearly all actives have a fitted effect of over 55% in size
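Enzyme (20 nM final) and test compound sit together 15 min at room temperature before substrate addition. Substrate is a single-forked duplex oligonucleotide (100 nM) labelled with fluorophore and quencher, with 2 mM ATP; helicase unwinding raises red fluorescence, read kinetically.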
Pol beta inh: qHTS Assay for Inhibitors of DNA Polymerase Beta | 1.3% of 340,000 active | Pol beta primer extension/strand displacement, fluorescence kinetic | Potency, µM (series often up to 114 µM), for the others: at the highest dose activity change, negative = inhibition, hits mostly inhibitors | P06746; note: % is set by controls: 0 for no effect and ±100 for the full control effect
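Kinetic readout of DNA synthesis with strand displacement by Pol beta. Compound and 10 nM enzyme sit 15 min at room temperature; 50 nM substrate starts the reaction, read immediately and at 10 min.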
Pol kappa inh: qHTS for Inhibitors of Polymerase Kappa. DNA polymerase kappa (Homo sapiens), Q9UBT6. purified Pol kappa, fluorescent DNA synthesis assay, 10 min. Potency, µM (top dose mostly 107 µM), without a hit: top-dose activity, negative = inhibition, usual class: inhibitors. 0.53% of 400,000 active; note: % is set by controls: 0 for no effect and ±100 for the full control effect
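Enzyme at 10 nM met test compounds for 15 min at room temperature. Substrate addition (50 nM final) began the reaction, which was monitored by fluorescence at 0 and 10 min.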
POLI cherry-pick: qHTS for Inhibitors of Polymerase Iota: Confirmatory Assay for Cherry-picked Compounds. shares compounds with Pol kappa inh. Pol iota primer extension, TAMRA/BHQ fluorescence. Potency, µM, usual class: inhibitors. 77% of 1,500 active. AID 720496, 2013
Pol eta inh-2: qHTS for Inhibitors of Polymerase Eta: Confirmatory Assay for Cherry-picked Compounds; Pol eta primer extension, TAMRA/BHQ fluorescence, 10 min; AID 720502, 2013; Potency, µM, hits mostly inhibitors; 64% of 2,600 active; shares compounds with Pol eta inh-1
Active calls of the source: *; ? = inconclusive; . = no result shown; [ ] = dose if it differs, or a comment. Shown are actives, neighbours in structure and some others; about 2.4% of the full set was active somewhere. Calls come from the whole dose curve; as a rule, active = well fitted curve in the direction sought with a large enough effect; inconclusive = small, poorly fitted or top-dose-only effect, or another doubt; inactive = no such curve, though single readings can be large; an effect the other way counts as inactive or inconclusive. Potency is the fitted concentration of half-maximal effect.

SMILES	Pol eta inh-1	FEN1 inhibitor	POLI inh	WRN inhibitor	Pol beta inh	Pol kappa inh	POLI cherry-pick	Pol eta inh-2
Oc1[nH]c2ccccc2c1C=Nc1ccc2c(c1)OCO2	-12%	-18%	31%	-6%	-16%	4%	.	.
O=C(Nc1nc2ccc(F)cc2s1)c1nc(S(=O)(=O)Cc2ccccc2)ncc1Cl	-10%	-4%	-16%	.	31%	-3%	.	.
NC(=O)c1c(NC(=O)c2ccc([N+](=O)[O-])o2)sc2c1CCCC2	8%	0%	94%	4%	62%	4%	.	.
O=C(COc1ccc(Cl)cc1)Nc1cccc(S(=O)(=O)NC2=NCCCCC2)c1	-19%	-1%	16%	2%	.	-5%	.	.
O=C1CCCC(O)=C1N=Nc1cccc(C(=O)O)c1	10µM*	?	14µM*	?	10µM*	50µM*	34*	27*
CCN(CC)CCNC(=O)c1ccc(NC(=O)c2cc(-c3ccco3)nc3ccccc23)cc1	-6%	?	?	7%	-3%	-21%	.	.
Cc1ccc(SC2=C(N(C)C)C(=O)c3ccccc3C2=O)cc1	8.9µM*	-18%	20µM*	-11%	.	-19%	?	76*
COc1cccc(C2C(C(=O)/C=C/c3ccco3)=C(O)C(=O)N2CCN2CCOCC2)c1 (stereo not drawn)	-19%	-15%	?	-10%[57.1 µM]	-8%	-40%	.	.
NC(=O)Cn1c(O)c(N=NC(=O)CNC(=O)/C=C/c2ccccc2)c2ccccc21	-29%	15%	-19%	3%	?	-2%	.	.
O=C1NN(c2ccccc2)C(=O)/C1=C/c1ccc(-c2ccc(C(=O)O)cc2)o1	7.1µM*	50µM*	3.5µM*	50µM*	?	18µM*	24*	27*
Cn1nc(-c2ccc(F)cc2)nc2c(=O)n(C)c(=O)nc1-2	.	-15%	-97%	.	.	7%	1.3*	0.85*
Cc1cc(C)c(NC(=O)Cn2c(=O)n(Cc3ccc(C(=O)NCc4ccco4)cc3)c(=O)c3sccc32)c(C)c1	?	-22%	?	.	1.1µM*	?	47*	67*
Brc1cccc(C2Nc3cccc4cccc(c34)N2)c1	-7%	-6%	11%	-13%	?	-14%	.	.
CCn1c(SC(C)C(=O)O)nc2sc3c(c2c1=O)CCC3 (stereo not drawn)	3.5µM*	-19%	?	56µM*	8.9µM*	25µM*	75*	24*
COc1cccc(C2Nc3c(F)cc(Br)cc3C3C=CCC32)c1OC (stereo not drawn)	-7%	-2%	4%	-6%	-15%	-6%	.	.
Cc1ccc(-c2nn(CC(=O)Nc3cccc(C(F)(F)F)c3)c(=O)c3ccccc23)cc1	-17%	0%	12%	.	2%	-5%	.	.
